We go through 39 compounds from PubChem BioAssay AID720690 (Broad Institute, 2013).

Potency and affinity values are given separately. The source made the active and inactive calls.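 The calls were made as follows: active = every repeat run showing a signal drop whose fitted half-maximal concentration is at most twice the top tested concentration; inconclusive = repeat runs disagree, or flat partial drop, or poor fit; inactive = the rest.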

This assay in a line: general mammalian cell viability loss – activator set, cherry-pick, cytotoxicity control for miR-122 modulator project, dose response (AID 720690). As to conditions: HEK293T viability, CellTiter-Glo luminescence, 48 h; series mostly up to 26 µM. In general terms: In ATP-based viability assays light output follows the ATP content of the culture.
Regarding `C/C=C/c1ccc([C@H]2[C@H](CO)N[C@H]2CN(CC(C)C)C(=O)c2ccccn2)cc1`, the call was inactive.

Regarding `CCNC(=O)C[C@@H]1CC[C@H]2[C@H](COc3ccc(NC(=O)c4ccccc4)cc3C(=O)N2C)O1`, the result was inactive.

As to `COCC(=O)Nc1ccc2c(c1)C(=O)N(C)[C@@H]1CC[C@@H](CC(=O)NCCCN(C)C)O[C@@H]1CO2`, the call was inactive.

Regarding `CCC(=O)N(C)C[C@@H]1[C@H](c2ccc(-c3ccccc3F)cc2)[C@H](CO)N1C(C)=O`, the call was inactive.

On to `Cc1cc(C(=O)Nc2ccc3c(c2)C(=O)N(C)[C@H]2CC[C@@H](CC(=O)N[C@@H](C)c4ccccc4)O[C@H]2CO3)no1`, for which the result was inactive.

With `OC(c1cc(C(F)(F)F)nc2c(Cl)cc(Cl)cc12)C1CCCCN1` (centres undefined), the compound was classed as inactive.

In the case of `COCC(=O)Nc1ccc2c(c1)C(=O)N(C)[C@H]1CC[C@@H](CC(=O)NCCCN(C)C)O[C@H]1CO2`, the outcome was inactive.

For the compound `CN1C(=O)c2cc(NC(=O)c3cccc(F)c3)ccc2OC[C@@H]2O[C@@H](CC(=O)O)CC[C@H]21`, the call was inactive.

Consider `CCNC(=O)C[C@@H]1CC[C@@H]2[C@@H](COc3ccc(NC(=O)C4CCCCC4)cc3C(=O)N2C)O1`, for which the call was inactive.

For `COc1cccc(OCc2cc(/C=N/Nc3ccc(C(=O)O)cc3)ccc2OC)c1`, the result was inactive.

With `COCC(=O)NC[C@H]1[C@@H](c2ccc(C3=CCCC3)cc2)[C@H](CO)N1C(=O)C1CC1`, the compound was called inactive.

On to `COc1ccc(NC(=O)Cn2nnc(C(=O)NCc3ccccc3OC)c2N)cc1Cl`, for which the call was inactive.

Take `CNC(=O)C[C@H]1CC[C@@H]2[C@H](COc3ccc(NC(=O)Nc4ccc(F)c(F)c4)cc3C(=O)N2C)O1`: the result was inactive.

As for `COCC(=O)N(C)C[C@H]1[C@H](c2ccccc2)[C@@H](CO)N1C(=O)NC(C)C`, the compound was classed as inactive.

Regarding `CCCNC(=O)C[C@H]1CC[C@@H]2[C@H](COc3ccc(NC(=O)c4cc(F)cc(F)c4)cc3C(=O)N2C)O1`, the call was inactive.

Take `COCCN(C[C@@H]1[C@@H](c2ccccc2)[C@H](CO)N1C(=O)C1CC1)C(C)=O`: the outcome was inactive.

Consider `COc1ccc(CN2CCOC2=O)cc1OC`, for which the compound was classed as inactive.

Consider `CCCNC(=O)Nc1ccc2c(c1)C(=O)N(C)[C@H]1CC[C@@H](CC(=O)NCC3CCCCC3)O[C@@H]1CO2`, for which the outcome was inactive.

Regarding `COC(=O)c1c(N)nc(C)n1-c1ccc(OC)cc1`, the compound was classed as inactive.

For the compound `COCC(=O)N(C)C[C@@H]1[C@H](c2ccc(-c3ccccc3)cc2)[C@@H](CO)N1C(C)=O`, the compound was classed as inactive.

For `CCNC(=O)C[C@@H]1CC[C@H]2[C@H](COc3ccc(NC(=O)c4cccc(C(F)(F)F)c4)cc3C(=O)N2C)O1`, the compound was classed as inactive.

As to `Cc1ccnc(Nc2nc(-c3c(C)nc4sccn34)cs2)c1`, the compound was classed as inactive.

As to `CN1C(=O)c2cc(NC(=O)c3cccc(F)c3)ccc2OC[C@@H]2O[C@H](CC(=O)O)CC[C@@H]21`, the compound was classed as inactive.

For the compound `CN(C)CCCNC(=O)C[C@H]1CC[C@H]2[C@H](COc3ccc(NC(=O)NC4CCCC4)cc3C(=O)N2C)O1`, the compound was classed as inactive.

For `COc1ccc(-c2ccc(C#N)c(OC(=O)c3c(Cl)cccc3Cl)n2)cc1`, the outcome was inactive.

Turning to `CO[C@H]1CN(C)C(=O)c2ccc(NS(C)(=O)=O)cc2OC[C@H](C)N(C(=O)CN(C)C)C[C@H]1C`, the result was inactive.

As for `CN1C(=O)c2cc(NC(=O)C3CCOCC3)ccc2OC[C@H]2O[C@H](CC(=O)NCc3ccc4c(c3)OCO4)CC[C@@H]21`, the compound was classed as inactive.

Consider `O=C(NC[C@@H]1[C@@H](c2ccccc2)[C@H](CO)N1C(=O)C1CCC1)NC1CCCC1`, for which the compound was called inactive.

Regarding `CCC(=O)N1[C@H](CO)[C@H](c2ccccc2)[C@@H]1CN(C(C)C)S(C)(=O)=O`, the outcome was inactive.

For the compound `CCCCC(=O)OCC(=O)c1[nH]c(C)c(C(=O)OCC)c1C`, the result was inactive.

For the compound `C/C=C/c1ccc([C@@H]2[C@H](CO)N[C@H]2CN(CC)C(=O)CN2CCOCC2)cc1`, the outcome was inactive.

For `C[C@@H]1CN([C@@H](C)CO)C(=O)c2cccc(NS(C)(=O)=O)c2O[C@H]1CN(C)S(=O)(=O)c1ccc(Cl)cc1`, the result was inactive.

Consider `CN(C)CCNc1ncnc2c1sc1nc(N3CCOCC3)c3c(c12)CC(C)(C)SC3`, for which the call was inactive.

Regarding `CO[C@@H]1CN(C)C(=O)c2ccc(NC(C)=O)cc2OC[C@@H](C)N(C(=O)c2ccccc2F)C[C@H]1C`, the result was inactive.

As to `C[C@H]1CN([C@@H](C)CO)C(=O)c2cc(-c3ccc(C#N)cc3)cnc2O[C@H]1CN(C)C(=O)Nc1ccc(C(F)(F)F)cc1`, the result was inactive.

For `C[C@@H]1CN([C@@H](C)CO)S(=O)(=O)c2ccc(/C=C/c3ccccc3)cc2O[C@@H]1CN(C)C(=O)c1cccnc1`, the result was inactive.

`COc1ccc(-c2c(C(C)=O)c(C)nc3sc4c(c23)NC(c2ccccc2)NC4=O)cc1` (centres undefined): the call was inactive.

As for `CO[C@@H]1CN(C)C(=O)c2cc(NC(=O)c3cccc(Oc4ccccc4)c3)ccc2OC[C@H](C)NC[C@@H]1C`, the result was inactive.

Consider `c1ccc(-n2nnnc2NCCc2c[nH]c3ccccc23)cc1`, for which the compound was classed as inactive.
